In PubChem BioAssay (Tox21):
Results filed as inconclusive are left out. A call without a number means that no potency is given here. A number with no mark means an inactive call. Calls of active or inactive are those of the source. Calls come from the whole dose curve.

Target: Beta-2 adrenergic receptor (Homo sapiens) (UniProt P07550)
Assay: Adrenergic beta2 receptor (ADRB2) small molecule agonists, cell-based qHTS assay (AID 1963593)
Settings: CHO-ADRB2 cells, cAMP HTRF, 30 min; series mostly up to 92.4 µM
From the text: National Center for Advancing Translational Sciences [NCATS]
Division of Preclinical Innovation [DPI]
U.S. Environmental Protection Agency [EPA]
National Institutes of Environmental Health Sciences [NIEHS]
National Toxicology Program [NTP]
U.S. Food and Drug Administration [FDA]
Beta adrenergic receptors (Beta-ARs) belong to the G-protein coupled receptor (GPCR) superfamily, includes three subtypes - beta1, beta2, and beta3. Beta1-AR is the predominant receptor subtype expressed in the heart, and beta2-AR is expressed in the kidney, lung, blood vessel and in the heart, and beta3 is found in the adipocytes. Beta1 and 2 ARs couple to Gs protein and elevate cyclic adenosine mono phosphate (cAMP), which activates protein kinase A and leads to the downstream signaling responsible for the physiological actions. Beta-AR agonists or antagonists are the most prescribed therapeutic agents for heart failure and asthma, and these were one of the first target receptors for the rational drug design. Tox21 10K compound library was screened using the cAMP-Gs dynamic assay (Cisbio Bioassays, Shelton, CT) to identify agonists/antagonists of the Gs-coupled human adrenergic, beta2 receptor (ADRB2) in the CHO-ADRB2 cell line (Codex BioSolutions, Inc. Gaithersburg, MD), which stably over-expresses ADRB2. The principle of cAMP-Gs dynamic assay is based on HTRF technology, which facilitates the fluorescence resonance energy transfer (FRET) between donor Europium cryptate and acceptor d2-labeled cAMP. The cAMP generated within cells competes with the red acceptor, d2-labled cAMP, for binding to the monoclonal anti-cAMP-cryptate (Europium donor). An increase in intracellular cAMP leads to the disruption of FRET signal, and the signal is inversely proportional to the cAMP concentration. Isoproterenol HCl (Sigma-Aldrich, St. Louis, MO) was used as a positive control in the screening.
Tox21 Assay Protocol Summary:
CHO-ADRB2 cells were dispensed at 1,000/well in 4uL assay medium into white/solid 1536-well plates (Greiner Bio-One North America Inc., Monroe, NC) using a Multidrop Combi dispenser (ThermoFisher Scientific, Waltham, MA). The assay plates were incubated at 37C and 5% CO2 for an overnight (18-20hr). Then positive control and test compounds dissolved in DMSO were transferred to the assay plates at 23nL using a Pintool station (Wako, San Diego, CA). Following the compound and positive control transfer, 1uL stimulation mix containing 100uM IBMX and 25uM Ro-20-1724 was added to each well of the assay plates using BioRAPTR Flying Reagent Dispenser (FRD, Beckman Coulter, Brea, CA). The assay plates were incubated at room temperature for 0.5hr. Then 2.5ul each d2-labled cAMP and anti-cAMP-cryptate solutions were added separately to each well of the assay plates using an FRD and the assay plates were incubated at room temperature for 1hr.
Potency is the fitted concentration of half-maximal effect.

Beta-2 adrenergic receptor (Homo sapiens), sequence (P07550 whole entry, looked up): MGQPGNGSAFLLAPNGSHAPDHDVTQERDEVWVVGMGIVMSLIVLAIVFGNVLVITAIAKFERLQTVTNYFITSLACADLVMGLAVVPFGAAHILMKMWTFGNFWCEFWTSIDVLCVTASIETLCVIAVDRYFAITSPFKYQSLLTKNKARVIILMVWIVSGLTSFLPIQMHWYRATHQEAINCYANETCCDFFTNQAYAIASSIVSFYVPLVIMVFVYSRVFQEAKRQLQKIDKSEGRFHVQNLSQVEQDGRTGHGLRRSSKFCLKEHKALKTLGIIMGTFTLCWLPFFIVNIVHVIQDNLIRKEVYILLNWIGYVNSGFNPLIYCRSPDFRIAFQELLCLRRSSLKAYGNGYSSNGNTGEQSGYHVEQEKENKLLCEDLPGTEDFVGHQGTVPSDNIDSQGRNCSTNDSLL

SMILES | Potency | activation
CCCC1CCCCN1 (stereo not given) | inactive | 
CC(C)Nc1nc(Cl)nc(NC(C)C)n1 | inactive | 
O=P(O)(Oc1ccccc1)Oc1ccccc1 | inactive | 
CCN(CC)c1ccccc1 | inactive | 
O=[N+]([O-])c1ccc(Cl)cc1 | inactive | 
N#Cc1ccccc1N | inactive | 
C[C@]12CCC(=O)C(O)=C1CC[C@@H]1[C@@H]2CC[C@]2(C)C(=O)CC[C@@H]12 | inactive | 
Cc1ccc2cc(C)ccc2c1 | inactive | 
COP(=O)(OC)OC=C(Cl)Cl | inactive | 
CCN(CC)Cc1nccn1-c1ccc([N+](=O)[O-])cc1C(=O)c1ccccc1Cl | inactive | 
CN(C)P(=O)(N(C)C)N(C)C | inactive | 
CCBr | inactive | 
Cc1ccccc1N | inactive | 
c1ccc(P(c2ccccc2)c2ccccc2)cc1 | inactive | 
Cc1cc(O)ccc1Cl | inactive | 
Cc1cccc(C)c1NC(=O)CN1CCCC1=O | inactive | 
c1ccc2c(c1)CCCC2 | inactive | 
CNC(=O)Oc1cccc2ccccc12 | inactive | 
[CH3][Sn]([CH3])([Cl])[Cl] | inactive | 
CN(N=O)C(N)=O | inactive | 

SMILES | Potency | activation
O=C(O)c1nc(Cl)ccc1Cl | inactive | 
O=C1c2ccccc2C(=O)N1SC(Cl)(Cl)Cl | 21.7 µM (active) | 
CC[N+]1(C)CCCC1 | inactive | 
O=C1CCCN1 | inactive | 
Cc1cc(Cl)ccc1O | inactive | 
Clc1cccc(C(Cl)(Cl)Cl)n1 | inactive | 
N#Cc1ccncc1 | inactive | 
CCCCC(CC)COC(=O)Cl (stereo not given) | inactive | 
COc1ccc(C(O)(c2cncnc2)C2CC2)cc1 (stereo not given) | inactive | 
C=CC(=O)OCC(CC)CCCC (stereo not given) | inactive | 
ClC(Cl)=C(c1ccc(Cl)cc1)c1ccc(Cl)cc1 | inactive | 
COc1ccccc1OC | inactive | 
O=C(CBr)c1ccc(O)cc1 | inactive | 
Clc1cnc(Oc2ccc(Oc3ncc(Cl)cc3Cl)cc2)c(Cl)c1 | inactive | 
CCCCCON=O | inactive | 
Cc1cccc(N)c1C | inactive | 
CCC(Br)(CC)C(=O)NC(N)=O | inactive | 
COc1nc(NC(C)C)nc(NC(C)C)n1 | inactive | 
CCOP(=O)(OCC)OCC | inactive | 
Brc1c(Br)c(Br)c(Oc2c(Br)c(Br)c(Br)c(Br)c2Br)c(Br)c1Br |  | -14.9% [at 19 µM]
